What all share (set-up): scale not given: direction of the effect not stated beside the values
Test [1] deals with Protein translocase subunit SecA (Escherichia coli (strain K12)) (UniProt P10408). The experiment in a line: Assay to Identify E. coli SecA ATPase Inhibitors. Format: functional. The note with it: 30 µM.
Test [2] deals with T1, Ubiquitin-activating enzyme e1, putative (Leishmania donovani (strain BPK282A1)) (UniProt E9BSI1).
T1 sequence (whole entry): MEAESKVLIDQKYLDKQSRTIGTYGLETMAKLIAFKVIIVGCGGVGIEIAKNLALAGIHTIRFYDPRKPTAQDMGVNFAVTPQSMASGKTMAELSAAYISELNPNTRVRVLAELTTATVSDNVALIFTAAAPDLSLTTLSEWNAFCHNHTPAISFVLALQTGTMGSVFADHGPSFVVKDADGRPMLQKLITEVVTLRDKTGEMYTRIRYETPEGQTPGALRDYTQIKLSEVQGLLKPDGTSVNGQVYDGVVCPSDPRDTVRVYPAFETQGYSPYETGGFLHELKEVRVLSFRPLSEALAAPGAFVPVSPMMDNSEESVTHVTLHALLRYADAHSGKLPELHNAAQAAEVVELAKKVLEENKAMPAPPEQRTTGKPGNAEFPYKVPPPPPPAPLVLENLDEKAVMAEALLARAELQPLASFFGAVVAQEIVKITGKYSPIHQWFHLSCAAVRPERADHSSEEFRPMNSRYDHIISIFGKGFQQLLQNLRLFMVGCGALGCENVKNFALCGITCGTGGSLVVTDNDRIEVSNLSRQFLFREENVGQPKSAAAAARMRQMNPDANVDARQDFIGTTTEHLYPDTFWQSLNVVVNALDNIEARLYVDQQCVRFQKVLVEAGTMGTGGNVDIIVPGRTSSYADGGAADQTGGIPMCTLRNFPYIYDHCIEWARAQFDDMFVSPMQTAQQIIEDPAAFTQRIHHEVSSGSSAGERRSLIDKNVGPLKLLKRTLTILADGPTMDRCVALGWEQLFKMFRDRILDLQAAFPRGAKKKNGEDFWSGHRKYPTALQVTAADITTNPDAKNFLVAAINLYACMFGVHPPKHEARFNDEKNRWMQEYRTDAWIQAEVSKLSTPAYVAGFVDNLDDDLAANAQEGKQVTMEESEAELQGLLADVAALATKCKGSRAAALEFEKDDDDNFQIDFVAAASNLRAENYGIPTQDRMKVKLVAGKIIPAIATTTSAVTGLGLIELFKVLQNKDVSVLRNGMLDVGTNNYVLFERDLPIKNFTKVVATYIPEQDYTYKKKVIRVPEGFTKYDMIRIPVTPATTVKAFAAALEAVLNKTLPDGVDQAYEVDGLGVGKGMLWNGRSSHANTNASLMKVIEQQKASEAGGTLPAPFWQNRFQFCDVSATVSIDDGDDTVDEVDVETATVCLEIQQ
The test is described as follows: Leishmania donovani Ubiquitin Activating Enzyme (LdE1). Format: functional. The settings on record: 30 µM.

Test [3] concerns the target AMP-activated protein kinase, AMPK (Homo sapiens) (UniProt P54646+O43741+P54619+Q9UGJ0+Q9Y478+Q13131+Q9UGI9). The experiment in a line: AMP-dependent Kinase enzyme assay. An in vitro enzyme assay that detects ADP turnover that is directly proportional to AMPK activity. This uses naive AMPK that is activated during the assay with MK-8722. The test is classed as functional. The settings on record: 30 µM.

For test [4], the target named is Sialic acid-binding Ig-like lectin 9 (Homo sapiens) (UniProt Q9Y336). The experiment in a line: Hs-Siglec9 ALPHAscreen SOP 20170721. The settings on record: 10 µM. For orientation: Bead proximity is the source of the signal in Alpha formats.
The test system of another test is Trypanosoma cruzi. The experiment in a line: Trypanosoma cruzi phosphomannomutase and mannose-1-phosphate guanylyltransferase assay. The test is classed as functional. The settings on record: 10 µM.
Test [5] has as its target T2, Arginase-2, mitochondrial (Homo sapiens) (UniProt P78540).
T2 sequence (whole entry): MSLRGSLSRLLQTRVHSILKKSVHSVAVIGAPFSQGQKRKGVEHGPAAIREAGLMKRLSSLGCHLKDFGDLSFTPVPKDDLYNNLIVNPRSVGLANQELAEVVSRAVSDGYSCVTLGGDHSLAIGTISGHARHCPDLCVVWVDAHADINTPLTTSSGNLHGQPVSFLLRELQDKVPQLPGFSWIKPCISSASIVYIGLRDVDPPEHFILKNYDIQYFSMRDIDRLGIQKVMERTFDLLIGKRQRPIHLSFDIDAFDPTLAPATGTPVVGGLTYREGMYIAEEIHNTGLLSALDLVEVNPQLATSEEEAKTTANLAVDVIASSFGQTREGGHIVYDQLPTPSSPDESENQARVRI
The test is described as follows: in vitro enzyme assay to detect the production of urea directly proportional to the activity of Arginase II. Also: in the data most compounds retested in dose-response had high values. The test is classed as functional. The note with it: 33.3 µM.

Test [6] addresses T3, Proteasome subunit beta (Trypanosoma cruzi) (UniProt O96673).
T3 sequence (whole entry): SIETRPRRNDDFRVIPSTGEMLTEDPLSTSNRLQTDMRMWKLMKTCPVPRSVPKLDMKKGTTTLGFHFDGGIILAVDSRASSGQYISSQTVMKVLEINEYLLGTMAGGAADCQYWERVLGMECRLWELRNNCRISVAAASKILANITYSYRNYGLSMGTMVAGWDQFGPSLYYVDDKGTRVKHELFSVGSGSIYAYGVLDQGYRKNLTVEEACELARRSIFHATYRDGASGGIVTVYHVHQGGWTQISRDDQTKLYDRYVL
The test is described as follows: Trypanosoma cruzi proteasome chymotrypsin-like activity (TcProtChymo) assay. Also: in the data most compounds retested in dose-response had high values. The test is classed as functional. The settings on record: 9.37 µM.

The species named for a further test is Homo sapiens. The experiment in a line: To identify inhibition of the IFN signalling (Jak-Stat) pathway via expression of an eGFP reporter gene under the control of an IFN-stimulated response element (ISRE) containing MxA promoter. Format: functional. The settings on record: 30 µM.
Test [7] has as its target T4, Tyrosyl-tRNA synthetase, putative (Trypanosoma cruzi (strain CL Brener)) (UniProt Q4DSP6).
T4 sequence (whole entry): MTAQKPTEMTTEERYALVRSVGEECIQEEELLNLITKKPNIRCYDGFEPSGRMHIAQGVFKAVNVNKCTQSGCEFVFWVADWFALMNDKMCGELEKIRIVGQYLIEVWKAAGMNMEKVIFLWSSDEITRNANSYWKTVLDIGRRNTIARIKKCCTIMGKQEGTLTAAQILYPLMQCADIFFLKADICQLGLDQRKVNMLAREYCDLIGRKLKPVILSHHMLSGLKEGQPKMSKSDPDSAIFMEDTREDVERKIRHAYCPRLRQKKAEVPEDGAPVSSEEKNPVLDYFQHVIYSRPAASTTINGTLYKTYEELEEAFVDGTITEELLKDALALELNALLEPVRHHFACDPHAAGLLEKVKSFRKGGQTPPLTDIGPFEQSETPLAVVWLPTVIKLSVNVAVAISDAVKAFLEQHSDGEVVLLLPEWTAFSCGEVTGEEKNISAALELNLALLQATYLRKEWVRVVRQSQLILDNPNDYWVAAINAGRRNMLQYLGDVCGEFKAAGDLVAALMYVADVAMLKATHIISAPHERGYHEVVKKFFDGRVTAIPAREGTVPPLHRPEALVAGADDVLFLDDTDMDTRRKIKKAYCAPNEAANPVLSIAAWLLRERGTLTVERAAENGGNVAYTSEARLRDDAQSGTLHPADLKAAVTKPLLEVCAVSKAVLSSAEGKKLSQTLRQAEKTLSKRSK
The test is described as follows: Trypanosoma cruzi tyrosyl tRNA synthetase (TcYRS) _High Tyrosine SOP. Also: in the data most compounds retested in dose-response had high values. The test is classed as functional. The note with it: 30 µM.

The target of test [8] is T4, Tyrosyl-tRNA synthetase, putative (Trypanosoma cruzi (strain CL Brener)). The experiment in a line: Trypanosoma cruzi tyrosyl tRNA synthetase (TcYRS) SOP. The note with it: 30 µM. Format: functional.
Test [9] has as its target Chromo domain-containing protein 1 (Saccharomyces cerevisiae (strain ATCC 204508 / S288c) (Baker's yeast)) (UniProt P32657). The experiment in a line: ScCHD-1 Enzyme Inhibition Assay. Also: in the data most compounds retested in dose-response had high values. Format: functional. The settings on record: 30 µM.

For some of these results: Potency and affinity values are given separately.

Sequence of Chromo domain-containing protein 1 (Saccharomyces cerevisiae (strain ATCC 204508 / S288c) (Baker's yeast)) (P32657 whole entry, the tested form may be a part): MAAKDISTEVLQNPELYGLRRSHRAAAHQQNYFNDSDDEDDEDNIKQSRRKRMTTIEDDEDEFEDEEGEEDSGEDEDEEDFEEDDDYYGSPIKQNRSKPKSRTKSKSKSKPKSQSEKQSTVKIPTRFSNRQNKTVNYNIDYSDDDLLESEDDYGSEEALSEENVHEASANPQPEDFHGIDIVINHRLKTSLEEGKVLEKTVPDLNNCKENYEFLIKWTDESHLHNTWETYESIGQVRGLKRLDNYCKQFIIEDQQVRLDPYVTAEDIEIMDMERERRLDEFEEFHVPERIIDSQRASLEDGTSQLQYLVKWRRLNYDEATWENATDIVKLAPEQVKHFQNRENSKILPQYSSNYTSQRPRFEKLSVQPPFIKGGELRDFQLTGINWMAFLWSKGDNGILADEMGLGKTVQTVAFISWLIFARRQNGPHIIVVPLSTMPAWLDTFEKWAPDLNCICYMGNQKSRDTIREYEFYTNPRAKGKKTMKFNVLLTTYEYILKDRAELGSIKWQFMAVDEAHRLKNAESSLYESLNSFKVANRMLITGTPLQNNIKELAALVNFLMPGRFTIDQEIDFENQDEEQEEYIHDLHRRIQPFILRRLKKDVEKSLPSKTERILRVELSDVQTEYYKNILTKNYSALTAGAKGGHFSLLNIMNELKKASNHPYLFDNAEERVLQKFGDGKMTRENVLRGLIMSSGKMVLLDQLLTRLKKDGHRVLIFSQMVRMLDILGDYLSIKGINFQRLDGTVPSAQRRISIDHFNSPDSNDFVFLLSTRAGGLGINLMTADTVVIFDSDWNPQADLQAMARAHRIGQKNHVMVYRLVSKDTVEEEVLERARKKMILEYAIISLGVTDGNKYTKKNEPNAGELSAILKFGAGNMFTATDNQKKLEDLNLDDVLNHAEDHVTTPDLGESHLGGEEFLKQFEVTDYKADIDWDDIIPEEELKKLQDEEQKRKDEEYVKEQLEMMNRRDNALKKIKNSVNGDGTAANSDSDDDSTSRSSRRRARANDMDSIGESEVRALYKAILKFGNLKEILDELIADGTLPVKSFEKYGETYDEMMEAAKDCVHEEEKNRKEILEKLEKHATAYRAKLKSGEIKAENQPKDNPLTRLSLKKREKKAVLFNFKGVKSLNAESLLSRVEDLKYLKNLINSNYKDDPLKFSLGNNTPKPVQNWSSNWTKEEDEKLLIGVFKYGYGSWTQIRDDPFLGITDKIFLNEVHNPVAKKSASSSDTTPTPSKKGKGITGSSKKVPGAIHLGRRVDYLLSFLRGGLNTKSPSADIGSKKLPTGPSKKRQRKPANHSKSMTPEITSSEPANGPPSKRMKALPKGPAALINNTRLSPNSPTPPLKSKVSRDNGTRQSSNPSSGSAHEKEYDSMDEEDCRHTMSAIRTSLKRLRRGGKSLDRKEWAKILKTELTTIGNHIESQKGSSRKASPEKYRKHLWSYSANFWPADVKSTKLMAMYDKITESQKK
Sequence of Protein translocase subunit SecA (Escherichia coli (strain K12)) (P10408 whole entry): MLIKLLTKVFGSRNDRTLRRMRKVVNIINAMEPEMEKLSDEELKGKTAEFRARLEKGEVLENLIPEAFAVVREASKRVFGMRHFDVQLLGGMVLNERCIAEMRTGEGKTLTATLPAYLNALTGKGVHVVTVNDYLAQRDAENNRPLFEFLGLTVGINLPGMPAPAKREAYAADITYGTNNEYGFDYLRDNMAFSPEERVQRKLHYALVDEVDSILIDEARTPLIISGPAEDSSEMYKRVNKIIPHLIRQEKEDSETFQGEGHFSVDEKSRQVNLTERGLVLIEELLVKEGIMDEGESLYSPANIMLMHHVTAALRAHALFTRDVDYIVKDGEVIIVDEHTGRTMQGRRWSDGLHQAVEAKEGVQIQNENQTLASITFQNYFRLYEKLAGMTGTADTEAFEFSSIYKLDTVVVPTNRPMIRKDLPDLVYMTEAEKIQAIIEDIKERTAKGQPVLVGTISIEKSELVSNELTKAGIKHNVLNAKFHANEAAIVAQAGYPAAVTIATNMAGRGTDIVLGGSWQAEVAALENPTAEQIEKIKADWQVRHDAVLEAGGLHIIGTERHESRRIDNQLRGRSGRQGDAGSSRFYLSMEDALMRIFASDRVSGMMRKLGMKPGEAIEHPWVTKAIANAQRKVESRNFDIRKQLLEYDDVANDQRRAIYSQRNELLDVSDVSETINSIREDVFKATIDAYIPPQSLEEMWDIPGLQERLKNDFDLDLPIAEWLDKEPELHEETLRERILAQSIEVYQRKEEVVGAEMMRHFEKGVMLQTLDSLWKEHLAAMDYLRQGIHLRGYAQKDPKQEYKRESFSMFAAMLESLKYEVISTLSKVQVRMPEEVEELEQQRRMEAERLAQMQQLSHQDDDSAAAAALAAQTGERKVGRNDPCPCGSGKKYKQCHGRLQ
Sequence of Sialic acid-binding Ig-like lectin 9 (Homo sapiens) (Q9Y336 whole entry): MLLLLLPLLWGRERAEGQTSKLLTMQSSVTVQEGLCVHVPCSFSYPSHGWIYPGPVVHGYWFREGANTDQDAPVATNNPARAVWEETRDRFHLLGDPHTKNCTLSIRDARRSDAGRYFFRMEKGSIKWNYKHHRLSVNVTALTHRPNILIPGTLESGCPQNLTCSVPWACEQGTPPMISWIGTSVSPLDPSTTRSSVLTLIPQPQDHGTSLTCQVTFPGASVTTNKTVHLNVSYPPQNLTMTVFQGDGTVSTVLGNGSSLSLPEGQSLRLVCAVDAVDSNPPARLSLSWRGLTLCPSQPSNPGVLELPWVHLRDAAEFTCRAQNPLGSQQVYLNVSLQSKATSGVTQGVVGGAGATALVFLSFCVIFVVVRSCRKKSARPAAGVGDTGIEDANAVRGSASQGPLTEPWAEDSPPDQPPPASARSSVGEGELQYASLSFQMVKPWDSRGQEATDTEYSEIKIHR

Consider `Cc1cnn(CC(C)NCc2ccc(-n3cccn3)cc2)c1` (stereo unspecified), for which the Percent Effect in [1] was -1.91%; in [2], 1.27%; in test [3] it was 2.55%; in [4], -4.21%; with Trypanosoma cruzi it was -3.18%; in test [5], 0.645%. The Percent Effect in [6] was -0.858%; in the test filed under Homo sapiens, -0.795%; in test [7], 0%; in test [8] it was -12.7%; in test [9], -18.2%.

In the case of `c1ccc(N2CCOC3(CCCN(c4nncs4)C3)C2)nc1` (stereo unspecified), the Percent Effect is -3.17% in [1]; 7.79% in test [2]; 3.64% in [3]; 2.14% in [4]; -1.28% with Trypanosoma cruzi; 3.23% in test [5]. In addition, the Percent Effect in test [6] is 14.4%; in the test listed under Homo sapiens, -6.63%; in test [7], 3.17%; in test [8], 8.97%; in [9] it was -7.1%.

Consider `CN(C)C(=O)N1CCN(C(=O)C(c2ccccc2F)N(C)C)CC1` (stereo unspecified), for which the Percent Effect in test [1] is -3.25%; in test [2], 9.72%; in test [3], -8.74%; in test [4], 14.1%; with Trypanosoma cruzi, 6.71%; in test [5], 7.06%. The Percent Effect in [6] was 14%; in the test filed under Homo sapiens, -4.8%; in test [7], 4.21%; in [8], 7.69%; in [9], -9.49%.

With `COc1ccc(CNC(=O)C2(C#N)CCCC2)cc1`, the Percent Effect in test [1] is -1.97%; in [2] it was 12.5%; in test [3], -13.3%; in test [4], -2.27%; in the test with Trypanosoma cruzi, 3.6%; in [5], -2.65%. Also, the Percent Effect was 15.1% in [6]; -14.7% in the test filed under Homo sapiens; 4.21% in [7]; 7.69% in test [8]; 95.5% in test [9].

Turning to `CCc1ccc(S(=O)(=O)Nc2cn(C)cc(Br)c2=O)cc1`, the Percent Effect in [1] is -3.35%; in test [2] it was 5.41%; in [3], -3.87%; in [4], 18.4%; in the test with Trypanosoma cruzi it was 4.25%; in test [5] it was -0.952%. Moreover, the Percent Effect is 11.6% in test [6]; 6.27% in the test filed under Homo sapiens; 2.65% in test [7]; 12.2% in test [8]; -5.04% in [9].

With `CN1CCCC1CNC(=O)CCCOCc1ccccc1` (stereo unspecified), the Percent Effect is -4.32% in [1]; 2.63% in test [2]; 1.84% in test [3]; 9.93% in test [4]; 2.44% in the test with Trypanosoma cruzi; 2.3% in test [5]. Moreover, the Percent Effect in test [6] was -4.01%; in the test listed under Homo sapiens it was -1.82%; in test [7], 5.39%; in [8], 7.32%; in test [9], 6%.

`CC(NC(=O)NCCCn1ccnc1)c1ccc2c(c1)OCCCO2` (stereo unspecified): the Percent Effect is -3.41% in [1]; 2.7% in [2]; -7.49% in [3]; -2.67% in test [4]; -8.08% with Trypanosoma cruzi; 5.36% in test [5]. The Percent Effect is -0.539% in [6]; 12.7% in the test listed under Homo sapiens; 1.98% in test [7]; 1.22% in test [8]; 2.18% in [9].

With `CCOCCCNC(=O)c1nn(CC)cc1Cl`, the Percent Effect is -0.389% in test [1]; 14.7% in test [2]; -2.38% in test [3]; -8.09% in test [4]; 3.14% in the test with Trypanosoma cruzi; -8.28% in test [5]. Also, the Percent Effect was 12.8% in [6]; 18.8% in the test filed under Homo sapiens; 5.29% in test [7]; 12.8% in test [8]; -10.4% in test [9].

For the compound `CCOC(=O)N1CCN(c2nc(NC)c3ccccc3n2)CC1`, the Percent Effect in [1] is -3.25%; in test [2] it was 4%; in test [3], -1.05%; in [4] it was 9.22%; with Trypanosoma cruzi, 4.52%; in [5], -5.46%. Also, the Percent Effect in test [6] is 6.1%; in the test filed under Homo sapiens, 3.01%; in [7], 1.06%; in test [8], 5.13%; in test [9], -1.69%.

On to `CCN(CC)C(=O)c1ccn(COc2ccccc2)n1`, for which the Percent Effect was -2.87% in [1]; -4% in [2]; 2.57% in [3]; 5.83% in [4]; 4.32% with Trypanosoma cruzi; -2.99% in test [5]. The Percent Effect in [6] was 8.5%; in the test filed under Homo sapiens, 1.5%; in test [7] it was 5.29%; in [8], 10.3%; in test [9], -0.306%.

Turning to `O=C(Nc1ccccc1)c1nn(C2CCS(=O)(=O)C2)c2c1CCCC2` (stereo unspecified), the Percent Effect was -4.15% in test [1]; 5.26% in [2]; 5.68% in test [3]; 0.438% in [4]; -1.07% in the test with Trypanosoma cruzi; -2.37% in test [5]. Besides, the Percent Effect was 10.3% in [6]; 8.39% in the test filed under Homo sapiens; 1.06% in test [7]; 10.4% in test [8]; -4.11% in test [9].
